A selection: hits, their analogues and other compounds. The true share with any hit is near 2.3%.
CHO-K1 Ca antag = nonselective inhibitor or artifact in parental CHO-K1 cells. ATP-induced calcium, Fluo-8 fluorescence. inhibition, % at 3 µM. actives 0.6% (n = 360,000). AID 602250;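 active means inhibition above a per-plate cutoff, the plate's mean sample inhibition plus 3 SD, cut at about 24% in these data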
M1 PAM = positive allosteric modulators of human M1 muscarinic receptor. P11229. CHO-K1 hM1, Fluo-8 calcium fluorescence, ACh EC20; 0% = ACh EC20, 100% = maximal ACh. activation, % at 3 µM. actives 0.088% (n = 360,000). AID 588819; in the data active means activation above about 19%, passing the limit was not always enough
Target sequence (P11229 whole entry, looked up): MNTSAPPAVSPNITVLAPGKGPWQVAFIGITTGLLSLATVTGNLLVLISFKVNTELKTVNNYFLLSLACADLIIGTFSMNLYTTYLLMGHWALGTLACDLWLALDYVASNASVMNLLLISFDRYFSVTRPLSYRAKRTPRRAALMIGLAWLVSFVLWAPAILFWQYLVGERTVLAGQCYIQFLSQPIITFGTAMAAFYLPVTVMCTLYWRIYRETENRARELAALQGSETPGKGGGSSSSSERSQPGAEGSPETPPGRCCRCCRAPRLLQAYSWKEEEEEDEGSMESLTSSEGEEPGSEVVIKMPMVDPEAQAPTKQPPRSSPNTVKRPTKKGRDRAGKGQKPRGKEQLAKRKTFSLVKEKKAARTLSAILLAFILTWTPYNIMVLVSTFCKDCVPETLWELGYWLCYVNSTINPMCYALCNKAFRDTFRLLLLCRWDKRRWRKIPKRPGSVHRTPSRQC
M1 PAM parental = M1 PAM counterscreen hit in parental CHO-K1 cells. ATP EC20, Fluo-8 calcium fluorescence; 0% at ATP EC20, 100% at ATP max. activation, % at 3 µM. actives 0.02% (n = 360,000);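 active means activation above the run cutoff, the mean activation of all test compounds plus 3 SD, cut at about 40% in these data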;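 further: peak over basal fluorescence ratio in a 140 s read after ATP addition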
M1 antag = antagonists of human M1 muscarinic receptor; CHO-K1 hM1, Fluo-8 calcium fluorescence, ACh EC80 antagonist; inhibition, % at 3 µM; actives 1.3% (n = 360,000); AID 588852;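 active means percent inhibition above its own plate's cutoff, namely the mean of that plate's compound wells plus 3 SD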;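 further: peak over basal fluorescence ratio during 140 s after agonist addition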
CHO-K1 Ca ag = M1 agonist counterscreen hit in parental CHO-K1 cells; Fluo-8 calcium fluorescence; scaled to maximal ATP response, vehicle zero; activation, % at 3 µM; actives 0.48% (n = 360,000); AID 602248; in the data active means activation above about 15%;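 further: untransfected CHO-K1 host cells lacking M1 receptor as counterscreen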
CHRM1 agonist = human M1 muscarinic receptor agonism. actives 0.33% (n = 360,000). P11229. CHO-K1 hM1, Fluo-8 calcium fluorescence, agonist mode; 0% DMSO, 100% acetylcholine EC100. AID 588814. activation, % at 3 µM;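 active means activation above the run's mean compound activation plus 3 SD, cut at about 16% in these data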;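 further: peak over basal fluorescence ratio within a 140 s kinetic read after compound addition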
Of the large screens only hits and unclear results are named; the others gave an inactive call; ! = not confirmed by another sample.

CCC1CCCCN1CCCNC(=O)CSc1nc2nc(C)c(Cc3ccc(C)cc3)c(C)n2n1 (stereo not given)	M1 antag 68.9
COc1ccccc1NC(=O)Cc1nnc(SCC(=O)NC2CCCCC2)n1C	none
CC1CC(C)(C)CC2(C1)NC(=O)N(CC(=O)N(C)Cc1nc3ccccc3c(=O)[nH]1)C2=O (stereo not given)	none
CCOc1ccc(N(C(C)=O)c2nc(C)cc(C)c2C#N)cc1	none
COc1cccc(CN2CCN(C(=O)Nc3ccc([N+](=O)[O-])cc3)CC2)c1	M1 antag 31
CCOc1ccc(NC(=O)COc2ccc(C(=O)NCc3cccnc3)cc2OC)cc1	none
C=CCN1CCN(c2ccncc2S(=O)(=O)N2CCCCC2)CC1	M1 antag 31
CN1CCN(Cc2cn[nH]c2-c2ccc(F)cc2F)[C@@H](c2ccccc2)C1	M1 antag 21.3, CHRM1 agonist 46.4
CSCCC(C(=O)Nc1c(C)cccc1C)N(C)CCc1ccccc1 (stereo not given)	none
C[C@H](CO)N1C[C@H](C)[C@@H](CN(C)C(=O)Nc2ccc3c(c2)OCO3)Oc2c(NC(=O)Nc3ccc4c(c3)OCO4)cccc2C1=O	M1 antag 36
O=C(Nc1ccc(F)cc1)c1nc2c(nnn2Cc2cccc3ccccc23)c(=O)[nH]1	none
O=C1CCC/C(=N/NC(=O)c2ccc(CN3c4cccc5cccc(c45)S3(=O)=O)cc2)C1	CHRM1 agonist 18.8
COc1cccc(CNC(=O)[C@H](C)NC(=O)N2CC(=O)Nc3ccccc32)c1	none
O=C(c1ccc(F)c(F)c1)N1CCCc2ccccc21	none
CCN(C)C1CN(Cc2cn(CCCC(=O)OC)nn2)S(=O)(=O)C1 (stereo not given)	none (no result: M1 PAM, M1 antag, CHRM1 agonist)
CCOC(=O)c1c(C)[nH]c(C(=O)CN2C(=O)NC(C)(C)C2=O)c1C	none
Cc1ccc(S(=O)(=O)N2CCC(c3nnc(SCCN4CCCC4)n3C)CC2)cc1	M1 antag 26
COc1ccc(C2NC(=O)C(C#N)=C(S)N2c2ccc(C)cc2)cc1OC (stereo not given)	none
Cc1cccc(N2C(=O)C(O)=C(C(=O)c3cccs3)C2c2ccc(C(C)C)cc2)n1 (stereo not given)	CHRM1 agonist 21
CCN1C(=O)N[C@@H](c2cccc(F)c2)C(C(C)=O)=C1C	M1 PAM 31
Nc1ccc2nc(CCc3ccccc3)[nH]c2c1	none
CCc1ccccc1N1C(=O)[C@@H]2Cc3ccccc3CN2C1=O	none
O=C(CCCSc1nc2ccccc2[nH]1)N1CCN(c2ccc([N+](=O)[O-])cc2)CC1	M1 antag 43.5
O=C(c1ccccc1Sc1ccccc1[N+](=O)[O-])N1CCCCC1	none
C(=C\c1ccccc1)/CN1CCN(C(c2cccs2)c2nnnn2-c2ccc3c(c2)OCCO3)CC1 (stereo not given)	M1 antag 90
Cc1ccc(/C=C2\SC(=S)N(CCC(=O)NNC(=O)c3cccc(O)c3)C2=O)cc1	M1 antag 32
COc1ccc2cc(C=NS(=O)(=O)c3ccc(C)cc3)n(C)c2c1	none
COc1ccc(N2C(=O)CC(N(CCc3ccccc3)C(=O)/C=C/C(=O)O)C2=O)cc1 (stereo not given)	none
O=C(Nc1ccc2c(c1)OCCO2)c1cccc(Cl)c1Cl	none
O=C(Nc1ccc(O)c(-c2nc3ccccc3s2)c1)C1=COCCO1	M1 antag 78.8
c1cnc2c(-c3ccc4nccn4c3)cccc2c1	none
CCn1c(=O)n(CCc2ccccc2)c(=O)c2c3c(sc21)CCCC3	none
Cn1c(N2CCN(C(c3ccccc3)c3ccccc3)CC2)nc2ccccc21	CHO-K1 Ca antag 25, M1 antag 32
O=C(CCC1CCCN(C(=O)c2ccoc2)C1)NCc1ccc(F)c(F)c1 (stereo not given)	none
CCCn1c(-c2ccc(F)cc2)n[nH]c1=S	none
C=C[C@H]1CN2CC[C@H]1C[C@@H]2[C@@H](O)c1ccnc2ccc(OC)cc12	CHO-K1 Ca antag 25!
COc1ccc([C@@H]2CC(=O)[C@@H]3CN(S(=O)(=O)c4ccc(C)cc4)[C@H](c4ccccc4)C[C@@H]3N2S(=O)(=O)c2ccccc2)cc1	none
COc1ccccc1CNC(=O)c1n[nH]c2ccccc12	CHO-K1 Ca ag 17
CCCCC(=O)N(C)c1c(C)nc2ccc(C(=O)N3CCN(c4ccccc4)CC3)cn12	none
CCCc1ncc(C(O)c2cccc3ccccc23)n1C (stereo not given)	none
CCOC(=O)C1(Cc2ccccc2)CCCN(Cc2cnn(CC)c2)C1 (stereo not given)	none
COc1cc2[nH]c(=O)n(CCCC(=O)N3CC=C(c4ccccc4)CC3)c(=O)c2cc1OC	M1 antag 32
COC(=O)C1=C(C(=O)OC)[C@@H]2N(Cc3ccccc3)c3ccccc3[C@@]23C[C@@H](C(=O)OC)N=C3N1	none
CN(C)CC/C=C1/c2ccc(F)cc2Sc2ccc(Cl)cc21	M1 antag 100
CC1(c2ccccc2)NC(=O)N(CC(=O)N2CCN(S(=O)(=O)c3cccc([N+](=O)[O-])c3)CC2)C1=O (stereo not given)	none
COc1ccc(CC(=O)NC(C)C2COc3ccccc3O2)cc1OC (stereo not given)	none
COc1ccc(-n2c(C)cc(C(=O)COC(=O)Cn3cnc4ccccc43)c2C)cc1	CHO-K1 Ca antag 33, M1 antag 20
Cc1ccc(C(C)C)c(OCCn2ccnc2C)c1	M1 antag 99
Fc1ccc(-n2nnnc2-c2cnc(-c3cccs3)nc2C(F)(F)F)cc1	M1 antag 57
CCCCOC(=O)CSc1nc(N)c(C#N)c(-c2ccc(OCC)cc2)c1C#N	CHO-K1 Ca antag 26.8
CN(CCOc1ccccc1)C(=O)c1ccc(Cl)c(S(=O)(=O)N2CCCCC2)c1	none
COc1cc(C)ccc1OCc1cc(C(=O)NC2CCOCC2)no1	none
CCOc1ccc(NS(=O)(=O)c2ccc(C(=O)NCC3(N(C)C)CCCCC3)cc2)cc1	CHO-K1 Ca ag 19
C[C@@H]1COC(=O)[C@H](CC(=O)OC(C)(C)C)C/C=C\C[C@@H](CC(=O)N[C@H](CO)Cc2ccccc2)C(=O)N1	none
Cc1[nH]c2ccc(C(=O)NCCCN(C)C3CCCCC3)cc2c1C	none
CNC[C@H]1Oc2cc(Br)ccc2S(=O)(=O)N([C@H](C)CO)C[C@H]1C	none
Cc1nn(CC(=O)Nc2ccc3c(c2)nc(CCN2CCCCC2)n3C)c(=O)c2ccccc12	M1 antag 40
CN1CCS/C1=C/C=C1\SC(=S)N(CC(=O)O)C1=O	CHO-K1 Ca ag 26, CHRM1 agonist 16
Cc1nc2ccccc2n1Cc1ccc(Cl)cc1	CHO-K1 Ca antag 33.2
COC(C[C@H]1O[C@@H]1[C@H](O)COCc1ccccc1)OC	none
O=[N+]([O-])c1ccc(NC(=S)NCc2ccc(F)cc2)cc1	CHO-K1 Ca antag 24, M1 antag 28
COC(=O)CN(c1cc([N+](=O)[O-])ccc1OC)S(C)(=O)=O	CHO-K1 Ca ag 17
